Data on 13 compounds can be found in PubChem BioAssay (NCI).

Molecules are shown by their SMILES. Several values for one entry are separate records, joined by “and”; a condition that tells them apart may be missing. Equal entries are not always repeated. This is part of a sample that, as a whole, favours compounds with a hit. Of some 83,000 tested, about 20% had one in any assay.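 For each line, cells grew in 96-well plates with the test compound present at a single concentration for 48 hours.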 Activity calls are given as the source filed them. Rule for the calls: active = growth percent below 10; inactive = the rest.

What all share (experiment): NCI-60 one-dose screen, 48 h (100 = growth as untreated, 0 = no growth, -100 = all killed)
In one test the test system is SK-MEL-2 melanoma. The conditions noted are these: 10 µM unless noted.
For the next test, the system named is EKVX NSCLC. The conditions noted are these: 10 µM.
A further test concerns SN12C renal. The conditions noted are these: 10 µM unless noted.
A further test has as its system TK-10 renal.
Another test relates to ACHN renal. The following applies: 10 µM unless noted.
The next test relates to A498 renal. The conditions noted are these: 10 µM unless noted.
For another test, the system named is CCRF-CEM leukemia. The conditions noted are these: 10 µM.
The subject of another test is MOLT-4 leukemia. The conditions noted are these: 10 µM unless noted.
The next test deals with CAKI-1 renal. The following applies: 10 µM unless noted.
Another test has as its system UO-31 renal. The following applies: 10 µM unless noted.

Regarding `CC1CCC2(OC1)OC1CC3C4CC=C5CC(O)CCC5(C)C4CCC3(C)C1C2C` (stereo unspecified), the growth in the test with SK-MEL-2 melanoma was 122% (inactive); in the test with EKVX NSCLC, 96.6% (inactive); in the test with SN12C renal, 100% (inactive); in the test with TK-10 renal (10 µM unless noted), 101% (inactive); in the test with ACHN renal, 93.5% (inactive); in the test on A498 renal, 110% (inactive). The growth in the test with CCRF-CEM leukemia was -55.7% (active); in the test on MOLT-4 leukemia, 102% (inactive).
Take `CC1CCC2(C(=O)O)CCC3(C)C(=CCC4C5(C)CCC(O)C(C)(C)C5CCC43C)C2C1C` (stereo unspecified): the growth in the test with SK-MEL-2 melanoma is 82.5% (inactive) and 86.8% (inactive); in the test with SN12C renal, 79.3% (inactive) and 99.7% (inactive); in the test on TK-10 renal (10 µM), 90.6% (inactive) and 88.5% (inactive); in the test with TK-10 renal (100 µM), -77.6% (active) and -96.8% (active); in the test with ACHN renal it was 57.7% (inactive) and 76.2% (inactive); in the test on CAKI-1 renal it was 40.4% (inactive) and 90.8% (inactive). For the same compound, the growth with A498 renal was 103% (inactive); in the test with CCRF-CEM leukemia, -22.1% (active) and 35.8% (inactive); in the test with MOLT-4 leukemia it was -11.8% (active) and 84.5% (inactive).
`C/C(=C\c1ccccc1)c1ccccn1`: the growth in the test on SK-MEL-2 melanoma was 128% (inactive); with SN12C renal it was 95.8% (inactive); in the test with UO-31 renal it was 98.9% (inactive); in the test with TK-10 renal (10 µM unless noted) it was 162% (inactive); with ACHN renal it was 105% (inactive); with CAKI-1 renal, 102% (inactive). Moreover, the figures for the growth in the test with A498 renal and in the test on CCRF-CEM leukemia were 111% (inactive) and 94.5% (inactive), respectively.
Consider `ClCCOCCOc1ccc(C2CCCCC2)cc1`, for which the growth with SK-MEL-2 melanoma is 102% (inactive); in the test with SN12C renal, 96.3% (inactive); in the test on UO-31 renal, 99.5% (inactive); in the test on TK-10 renal (10 µM unless noted), 108% (inactive); with ACHN renal, 108% (inactive); with CAKI-1 renal, 97.3% (inactive). The growth in the test with A498 renal is 73.1% (inactive); with CCRF-CEM leukemia, 107% (inactive); in the test on MOLT-4 leukemia, 120% (inactive).
With `CCCCNc1ccc(Nc2ccccc2)cc1`, the growth is 87.3% (inactive) in the test with SK-MEL-2 melanoma; 37% (inactive) in the test on EKVX NSCLC; 71.9% (inactive) with SN12C renal; 73.6% (inactive) in the test with TK-10 renal (10 µM unless noted); 77.6% (inactive) in the test on ACHN renal; 94.6% (inactive) in the test with CAKI-1 renal. In addition, the growth in the test on A498 renal was 82.7% (inactive); in the test on CCRF-CEM leukemia, 24.5% (inactive); with MOLT-4 leukemia it was 84.6% (inactive).
`CC(=O)NCC(=O)c1ccc([N+](=O)[O-])cc1`: the growth with SK-MEL-2 melanoma was 136% (inactive); with EKVX NSCLC it was 102% (inactive); in the test with SN12C renal it was 105% (inactive); in the test with UO-31 renal, 80.5% (inactive); with ACHN renal, 103% (inactive); in the test with CAKI-1 renal, 103% (inactive). For the same compound, the growth in the test with A498 renal was 81.2% (inactive); with CCRF-CEM leukemia, 99.5% (inactive).
`O=C(O)/C=C\C(=O)Nc1cccc2ccccc12`: the growth in the test on SK-MEL-2 melanoma was 88.2% (inactive) and 130% (inactive); in the test on SN12C renal, 97.6% (inactive) and 92.3% (inactive); in the test on UO-31 renal, 59.7% (inactive) and 72% (inactive); in the test with TK-10 renal (10 µM unless noted), 107% (inactive) and 121% (inactive); in the test with ACHN renal it was 90.5% (inactive) and 99.2% (inactive); in the test with CAKI-1 renal, 89.4% (inactive) and 98.7% (inactive). Also, the growth with A498 renal is 96.3% (inactive) and 115% (inactive); in the test on CCRF-CEM leukemia, 50.7% (inactive) and 101% (inactive); with MOLT-4 leukemia, 77.2% (inactive) and 84.1% (inactive).
`CC(C)C(C)(C)c1ccc(O)cc1`: the growth with SK-MEL-2 melanoma is 104% (inactive); with SN12C renal, 102% (inactive); with UO-31 renal, 98.1% (inactive); in the test with TK-10 renal (10 µM unless noted), 107% (inactive); in the test with ACHN renal it was 112% (inactive); in the test with CAKI-1 renal, 96.4% (inactive). The growth was 102% (inactive) in the test on A498 renal and 105% (inactive) in the test with CCRF-CEM leukemia.
`O=C(Cc1ccccc1)c1ccc(O)c(Cl)c1`: the growth is 64.9% (inactive) with SK-MEL-2 melanoma; 66.1% (inactive) with EKVX NSCLC; 31.1% (inactive) in the test with SN12C renal; 36.5% (inactive) with UO-31 renal; 47.4% (inactive) in the test on TK-10 renal (10 µM unless noted); 37.6% (inactive) with ACHN renal. In addition, the growth in the test with CAKI-1 renal was 42.1% (inactive); with A498 renal, 105% (inactive); with CCRF-CEM leukemia, -27.2% (active).
On to `Brc1ccc(SSc2ccc(Br)cc2)cc1`, for which the growth with SK-MEL-2 melanoma is 101% (inactive); in the test with SN12C renal, 63.8% (inactive); with UO-31 renal, 49.6% (inactive); in the test on TK-10 renal (10 µM unless noted), 97.1% (inactive); in the test on ACHN renal it was 109% (inactive); in the test with CAKI-1 renal, 106% (inactive). For the same compound, the growth with A498 renal is 71.2% (inactive); in the test on CCRF-CEM leukemia, 8.01% (active).
With `O=C1c2c(O)ccc(O)c2C(=O)c2c(NCCNCCO)ccc(NCCNCCO)c21`, the growth in the test with SK-MEL-2 melanoma was -87.6% (active) and -70.5% (active); in the test with EKVX NSCLC, -17.7% (active) and -29.5% (active); with SN12C renal, -45.7% (active) and -49.7% (active); in the test on UO-31 renal, -63.5% (active) and -53.9% (active); with TK-10 renal (10 µM unless noted), -35% (active) and -7% (active); with ACHN renal, -52.9% (active) and -45.2% (active). The growth in the test with CAKI-1 renal is -17.2% (active) and -31% (active); in the test with A498 renal it was -80.1% (active); with CCRF-CEM leukemia, -24.9% (active) and -30.9% (active).
`NC(Cc1c[nH]c2ccccc12)C(=O)O` (stereo unspecified): the growth in the test on SK-MEL-2 melanoma was 110% (inactive); with SN12C renal it was 101% (inactive); in the test with UO-31 renal, 91.9% (inactive) and 72.6% (inactive); with TK-10 renal (10 µM unless noted), 103% (inactive) and 98.8% (inactive); with ACHN renal, 99.8% (inactive) and 100% (inactive); in the test with CAKI-1 renal, 85% (inactive). Besides, the growth in the test on A498 renal was 109% (inactive) and 106% (inactive); in the test with CCRF-CEM leukemia, 105% (inactive) and 102% (inactive).
As to `NC1CCC(C(=O)O)CC1` (stereo unspecified), the growth with SK-MEL-2 melanoma was 104% (inactive) and 102% (inactive); in the test on EKVX NSCLC, 103% (inactive) and 105% (inactive); with SN12C renal, 97% (inactive) and 103% (inactive); with TK-10 renal (10 µM unless noted) it was 97.7% (inactive) and 102% (inactive); in the test on ACHN renal it was 106% (inactive) and 105% (inactive); with CAKI-1 renal it was 96.7% (inactive) and 90.7% (inactive). The growth is 94.7% (inactive) and 86.6% (inactive) in the test on A498 renal; 80.9% (inactive) and 79.5% (inactive) with CCRF-CEM leukemia; 107% (inactive) and 98% (inactive) with MOLT-4 leukemia.
